Experimental findings from PubChem BioAssay (NCI) are described below.

The nature of experiment [1]: NCI Yeast Anticancer Drug Screen. Data for the rad50 strain (AID 155).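 Note: 0% = growth of vehicle-only cultures of the same strain.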 The following applies: S. cerevisiae rad50 strain growth inhibition, stronger effect = higher value. The method, boiled down: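 Cells are treated with compound, grown, and their growth is then scored against vehicle-only cultures of the same repair-deficient yeast strain.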
Experiment [2] is described as follows: NCI Yeast Anticancer Drug Screen. Data for the mec2-1 strain (AID 157). Conditions: S. cerevisiae mec2-1 strain, stronger effect = higher value. The method, boiled down: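 Vehicle-treated cultures served as reference for growth inhibition of compound-exposed mec2-1 yeast.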
A short description of experiment [3]: NCI Yeast Anticancer Drug Screen. Data for the sgs1 mgt1 strain (AID 161).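 Note: 0% = growth of cultures given vehicle only.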 Conditions: S. cerevisiae sgs1 mgt1 strain, stronger effect = higher value. In short, it runs like this: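 Read-out: growth inhibition vs vehicle controls. Cells: mutant yeast strain deficient in DNA damage repair.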
Experiment [4] can be described thus: NCI Yeast Anticancer Drug Screen. Data for the cln2 rad14 strain (AID 165).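 Note: 0% = growth equal to vehicle treated cultures.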 The following applies: S. cerevisiae cln2 rad14 strain, stronger effect = higher value. In short, it runs like this: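 Each compound was tested on cln2 rad14 yeast. Inhibition of growth was calculated against vehicle-exposed controls.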
A short description of experiment [5]: NCI Yeast Anticancer Drug Screen. Data for the bub3 strain (AID 167). Conditions: S. cerevisiae bub3 mutant strain, stronger effect = higher value. In short, it runs like this: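 Part of a panel of yeast mutants defective in DNA damage repair or cell cycle regulation. Each strain is grown with compound, and inhibition is calculated relative to solvent-treated cultures.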

A short description of experiment [6]: NCI Yeast Anticancer Drug Screen. Data for the mlh1 rad18 strain (AID 175). Conditions: S. cerevisiae mlh1 rad18 strain growth inhibition, stronger effect = higher value. The method, boiled down:
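Vehicle-treated cultures served as the reference for growth inhibition in a yeast strain carrying DNA damage repair alterations exposed to each compound.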

The mark [7] stands for this setting: at 5.0 µM (retest, dose inferred, filed as 0.5).
The mark [8] stands for this setting: at 50.0 µM (retest, dose inferred, filed as 5.0).

This is part of a sample that, as a whole, favours compounds with a hit. Of some 79,000 tested, about 15% had one in any assay. A number with no mark means an inactive call. Calls of active or inactive are those of the source. Cut-off read from the data, not from the text of the source: active = growth inhibition above about 70%; inactive = the rest.

As to `O=C1N=c2ccc(Br)cc2=C1c1sc(=O)n(Cc2nc3ccccc3[nH]2)c1O`, the growth inhibition in experiment [1] (setting [7]) was 3%; in experiment [1] (setting [8]) it was -8%; in experiment [1] (at 50.0 µM) it was 70.5% (active); in experiment [2] (setting [7]), -11%; in experiment [2] (setting [8]), 8%; in experiment [2] (at 50.0 µM) it was 54%. Further, the growth inhibition is -2% in experiment [3] (setting [7]); 4% in experiment [3] (setting [8]); 79.2% (active) in experiment [3] (at 50.0 µM); -6% in experiment [4] (setting [7]); 6% in experiment [4] (setting [8]); 55.7% in experiment [4] (at 50.0 µM). The growth inhibition in experiment [5] (setting [7]) is 1%; in experiment [5] (setting [8]) it was 13%; in experiment [5] (at 50.0 µM) it was 9.4%; in experiment [6] (setting [7]), 0%; in experiment [6] (setting [8]), 38%; in experiment [6] (at 50.0 µM), 88.7% (active).

Regarding `CN1C(=O)OC(C)(c2ccccc2)C1=O` (configuration not stated), the growth inhibition was -3% in experiment [1] (setting [7]); 4% in experiment [1] (setting [8]); -14.7% in experiment [1] (at 50.0 µM); -2% in experiment [2] (setting [7]); -3% in experiment [2] (setting [8]); -1.1% in experiment [2] (at 50.0 µM). Also, the growth inhibition in experiment [3] (setting [7]) was -2%; in experiment [3] (setting [8]) it was 0%; in experiment [3] (at 50.0 µM), -13.6%; in experiment [4] (setting [7]), 2%; in experiment [4] (setting [8]), -1%; in experiment [4] (at 50.0 µM), 78% (active). In addition, the growth inhibition was 2% in experiment [5] (setting [7]); -7% in experiment [5] (setting [8]); -11.8% in experiment [5] (at 50.0 µM); 0% in experiment [6] (setting [7]); 8% in experiment [6] (setting [8]); -2.55% in experiment [6] (at 50.0 µM).

As for `COc1cc(Cc2n[nH]c(=S)n2-c2ccccc2)c(S(=O)(=O)N2CCOCC2)cc1OC`, the growth inhibition in experiment [1] (setting [7]) was 4%; in experiment [1] (setting [8]) it was 1%; in experiment [1] (at 50.0 µM), -10.2%; in experiment [2] (setting [7]), -2%; in experiment [2] (setting [8]) it was -5%; in experiment [2] (at 50.0 µM), -5.2%. For the same molecule, the growth inhibition in experiment [3] (setting [7]) was 9%; in experiment [3] (setting [8]), -6%; in experiment [3] (at 50.0 µM) it was -0.7%; in experiment [4] (setting [7]) it was 1%; in experiment [4] (setting [8]), 0%; in experiment [4] (at 50.0 µM), 82.7% (active). The growth inhibition is -3% in experiment [5] (setting [7]); 7% in experiment [5] (setting [8]); -32% in experiment [5] (at 50.0 µM); -2% in experiment [6] (setting [7]); -62% in experiment [6] (setting [8]); 11.4% in experiment [6] (at 50.0 µM).

For `O=[N+]([O-])c1cccc2nc3ccccc3c(NCCNCCO)c12`, the growth inhibition in experiment [1] (setting [7]) was 89% (active); in experiment [1] (setting [8]), 98% (active); in experiment [1] (at 50.0 µM), 75.3% (active); in experiment [2] (setting [7]), 95% (active); in experiment [2] (setting [8]), 99% (active); in experiment [2] (at 50.0 µM), 51.2%. In addition, the growth inhibition in experiment [3] (setting [7]) was 90% (active); in experiment [3] (setting [8]), 99% (active); in experiment [3] (at 50.0 µM) it was 80.2% (active); in experiment [4] (setting [7]) it was 75% (active); in experiment [4] (setting [8]), 98% (active); in experiment [4] (at 50.0 µM), 76.8% (active). The growth inhibition was 42% in experiment [5] (setting [7]); 99% (active) in experiment [5] (setting [8]); 10.6% in experiment [5] (at 50.0 µM); 89% (active) in experiment [6] (setting [7]); 98% (active) in experiment [6] (setting [8]); 88% (active) in experiment [6] (at 50.0 µM).

In the case of `COc1cccc2c1N[S@](=O)S2`, the growth inhibition in experiment [1] (setting [7]) was -12%; in experiment [1] (setting [8]) it was 95% (active); in experiment [1] (at 50.0 µM) it was 86.9% (active); in experiment [2] (setting [7]), -12%; in experiment [2] (setting [8]), 94% (active); in experiment [2] (at 50.0 µM), 90.2% (active). In addition, the growth inhibition in experiment [3] (setting [7]) is 1%; in experiment [3] (setting [8]), 68%; in experiment [3] (at 50.0 µM) it was 77.9% (active); in experiment [4] (setting [7]) it was -2%; in experiment [4] (setting [8]) it was 33%; in experiment [4] (at 50.0 µM), 30%. For the same molecule, the growth inhibition is 1% in experiment [5] (setting [7]); 95% (active) in experiment [5] (setting [8]); 95.5% (active) in experiment [5] (at 50.0 µM); -11% in experiment [6] (setting [7]); 77% (active) in experiment [6] (setting [8]); 69.9% in experiment [6] (at 50.0 µM).

`O=C(O)C1CC[N-]CC1.O=C(O)C1CC[N-]CC1.[Cl][Pt+2]([Cl])([Cl])[Cl]`: the growth inhibition is 30% in experiment [1] (setting [7]); 90% (active) in experiment [1] (setting [8]); 97.6% (active) in experiment [1] (at 50.0 µM); 2% in experiment [2] (setting [7]); 94% (active) in experiment [2] (setting [8]); 85.2% (active) in experiment [2] (at 50.0 µM). The growth inhibition in experiment [3] (setting [7]) was 38%; in experiment [3] (setting [8]) it was 94% (active); in experiment [3] (at 50.0 µM) it was 94.1% (active); in experiment [4] (setting [7]) it was 0%; in experiment [4] (setting [8]), 97% (active); in experiment [4] (at 50.0 µM), 81.7% (active). The growth inhibition in experiment [5] (setting [7]) was 17%; in experiment [5] (setting [8]) it was 93% (active); in experiment [5] (at 50.0 µM) it was 90.2% (active); in experiment [6] (setting [7]), 25%; in experiment [6] (setting [8]), 94% (active); in experiment [6] (at 50.0 µM), 88.8% (active).

Turning to `S=C(C(=S)N1CCOCC1)N1CCOCC1`, the growth inhibition in experiment [1] (setting [7]) is 14%; in experiment [1] (setting [8]) it was 16%; in experiment [1] (at 50.0 µM), 0.05%; in experiment [2] (setting [7]), 12%; in experiment [2] (setting [8]) it was 16%; in experiment [2] (at 50.0 µM), 26.1%. The growth inhibition in experiment [3] (setting [7]) is 19%; in experiment [3] (setting [8]), 27%; in experiment [3] (at 50.0 µM), 12.8%; in experiment [4] (setting [7]), 15%; in experiment [4] (setting [8]) it was 12%; in experiment [4] (at 50.0 µM), -16.8%. Moreover, the growth inhibition is 22% in experiment [5] (setting [7]); 23% in experiment [5] (setting [8]); 11.8% in experiment [5] (at 50.0 µM); 16% in experiment [6] (setting [7]); 16% in experiment [6] (setting [8]); 7.95% in experiment [6] (at 50.0 µM).

On to `CCN(CC)c1ccc(NC(CC(O)c2ccccc2)c2ccccc2)cc1` (configuration not stated), for which the growth inhibition in experiment [1] (setting [7]) is -14%; in experiment [1] (setting [8]), 1%; in experiment [1] (at 50.0 µM) it was -24%; in experiment [2] (setting [7]) it was -3%; in experiment [2] (setting [8]) it was -1%; in experiment [2] (at 50.0 µM), 5.8%. The growth inhibition was -5% in experiment [3] (setting [7]); 5% in experiment [3] (setting [8]); -0.8% in experiment [3] (at 50.0 µM); -5% in experiment [4] (setting [7]); -3% in experiment [4] (setting [8]); 51.5% in experiment [4] (at 50.0 µM). Moreover, the growth inhibition is -4% in experiment [5] (setting [7]); 2% in experiment [5] (setting [8]); 21.1% in experiment [5] (at 50.0 µM); -5% in experiment [6] (setting [7]); -7% in experiment [6] (setting [8]); 24.5% in experiment [6] (at 50.0 µM).

As for `Cc1ccc(C(=O)CCCN2CCOCC2)c(C)c1`, the growth inhibition in experiment [1] (setting [7]) is 13%; in experiment [1] (setting [8]) it was 46%; in experiment [1] (at 50.0 µM) it was 77.5% (active); in experiment [2] (setting [7]) it was 5%; in experiment [2] (setting [8]), 30%; in experiment [2] (at 50.0 µM) it was 38.8%. Further, the growth inhibition in experiment [3] (setting [7]) is 27%; in experiment [3] (setting [8]) it was 57%; in experiment [3] (at 50.0 µM) it was 58.8%; in experiment [4] (setting [7]), 29%; in experiment [4] (setting [8]) it was 63%; in experiment [4] (at 50.0 µM) it was 50.5%. For the same molecule, the growth inhibition in experiment [5] (setting [7]) is 30%; in experiment [5] (setting [8]), 69%; in experiment [5] (at 50.0 µM), 73.8% (active); in experiment [6] (setting [7]), 5%; in experiment [6] (setting [8]) it was 43%; in experiment [6] (at 50.0 µM), 72.8% (active).
